# Compound activity: PubChem, several laboratories
# This is a sample that favours compounds with a hit; in the whole collection about 3.4% have one here.
# Gli-Sufu antag = blocks Gli-Sufu signaling in a luciferase reporter. AID 588413. hit rate 0.74% among 340,000. Sufu-KO-LIGHT fibroblasts, Gli luciferase reporter luminescence. inhibition, % at 5 µM;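 active means inhibition above about 55%, limit read from the data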;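 further: 0% = DMSO-treated cells and 100% = wells with medium but no cells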
# Cardio protect = protects H9c2 cardiomyocytes from peroxide injury; protection from H2O2 cell death, % at 20 µM; hit rate 0.63% among 360,000; H2O2 injury protection, ATPLite, 2 h; AID 588492;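 active means compounds giving at least 50% protection of heart cells from peroxide-induced death in the single-dose screen, raw or plate-pattern-corrected value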;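 further: 0% = DMSO wells with peroxide and 100% = DMSO wells without peroxide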
# GalR3 antag = human GalR3 antagonism | inhibition, % at 3 µM | hit rate 0.44% among 360,000 | HEK293 GalR3-CNG cAMP membrane potential fluorescence; galR3 body fused to GalR1 C-terminus | AID 651719 | O60755;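 active means inhibition above the screen-wide average plus 3 SD, cut at about 13% in these data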;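 further: forskolin and galanin both at EC90 stimulate the cells; cAMP rise reported by CNG channel membrane potential dye signal; 0% = forskolin plus galanin with DMSO and 100% = forskolin alone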
# FXN GAA850 act = activators of GAA850 frataxin (FXN) promoter; HEK293 lucGAA850 FXN promoter luciferase reporter, 24 h; percent of 10 µM SAHA response; activation, % at 6 µM; hit rate 0.56% among 360,000; AID 540364;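 active means activation above the average of all compounds screened plus 3 SD, cutoff fixed separately per campaign, cut at about 7.5% in these data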;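 further: 0% = DMSO wells and 100% = 10 µM SAHA wells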
# NR2F2 inh = inhibitors of human COUP-TFII (NR2F2); P24468; HEK293T NGFI-A luciferase reporter, luminescence; inhibition, % at 8.6 µM; hit rate 0.7% among 370,000;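 active means inhibition above a per-plate cutoff, mean inhibition of test wells between control levels plus 3 SD, cut at about 38% in these data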;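 further: cells cotransfected with COUP-TFII expression vector driving the NGFI-A reporter; 0% = median of COUP-TF2 test wells and 100% = reporter-only cells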
# Target sequence (P24468 whole entry, looked up): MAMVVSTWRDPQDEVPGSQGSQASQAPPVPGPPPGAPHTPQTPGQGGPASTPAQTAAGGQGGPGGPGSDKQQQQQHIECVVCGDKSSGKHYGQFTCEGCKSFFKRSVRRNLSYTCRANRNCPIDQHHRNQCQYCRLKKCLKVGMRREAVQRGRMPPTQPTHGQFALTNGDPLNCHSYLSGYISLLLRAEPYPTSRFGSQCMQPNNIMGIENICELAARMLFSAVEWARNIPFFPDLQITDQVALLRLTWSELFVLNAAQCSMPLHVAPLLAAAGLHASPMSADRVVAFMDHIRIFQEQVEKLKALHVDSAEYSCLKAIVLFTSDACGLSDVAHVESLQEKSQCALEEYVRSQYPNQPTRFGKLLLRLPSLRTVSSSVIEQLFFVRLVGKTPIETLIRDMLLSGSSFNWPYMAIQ
# SMARCA2 activ = increases SMARCA2 function in MMTV reporter cells; MG213 cells, MMTV-luciferase reporter, dexamethasone, overnight; activation, % at 9.1 µM; hit rate 1% among 370,000; AID 652017; in the data active means activation above about 7.8%;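 further: 0% = vehicle wells and 100% = reference activator wells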
# GalR3 conf = GalR3 (human) antagonism, confirmation | shares compounds with GalR3 antag | inhibition, % at 3 µM | HEK293 GalR3 CNG cAMP biosensor, membrane potential fluorescence; galR3 fused to GalR1 carboxy tail; challenged with forskolin and galanin at EC90 | hit rate 59% among 1,600 | AID 652245;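 active means inhibition above the primary screen's cutoff, the mean inhibition of all screened compounds plus 3 SD, cut at about 13% in these data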;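 further: 0% = forskolin plus galanin and 100% = forskolin alone with DMSO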
# CNG parental = parental cell agonism counter-screen for GalR3 antagonists; shares compounds with GalR3 antag; HEK293-CNG parental cells, cAMP membrane potential fluorescence; normalised: DMSO wells 0%, forskolin wells 100%; activation, % at 3 µM; hit rate 10% among 1,600; in the data active means activation above about 1.3%
# An asterisk follows results filed as active; nt = not tested or not shown.
SMILES,Gli-Sufu antag,Cardio protect,GalR3 antag,FXN GAA850 act,NR2F2 inh,SMARCA2 activ,GalR3 conf,CNG parental
N#Cc1nc(-c2cccc(Cl)c2)oc1NCc1cccnc1,-3,-2,-5,6,-6,-3,nt,nt
NC(=O)C1CCN(C(=O)c2ccc3nc(N4CCCCC4)sc3c2)CC1,-36,0,16*,5,-24,2,1,0
CC(C)n1c(=S)[nH]c2scc(-c3cccs3)c2c1=O,-7,12,13*,4,-18,-3,2,0
C=CCNC(=S)/N=c1/ccccn1CCC,8,-11,-6,-1,-14,-2,nt,nt
CN1C(=O)C(C)(C)c2cc(S(=O)(=O)N3CCCC(C(=O)Nc4ccc(Cl)cc4)C3)ccc21 (centres undefined),4,-16,18*,-2,17,-4,25*,0
Oc1ccccc1-c1nc(NC2CCCC2)c2ccccc2n1,6,-14,-12,1,11,-3,nt,nt
CC(c1ccccc1)N1CC[C@H]2C=CC[C@@H](C(=O)Nc3ccc(F)c(F)c3)[C@H]2C1=O (some centres undefined),nt,nt,nt,nt,-4,nt,nt,nt
CCOC(=O)C1=C(COC(=O)CCOc2ccccc2C)NC(=O)NC1C (centres undefined),32,-3,-6,2,-11,-1,nt,nt
O=C(C[C@H]1C/C=C\CC[C@H](Cc2ccc(F)cc2)C(=O)O[C@@H](c2ccccc2)CNC1=O)N[C@@H](CO)Cc1ccccc1,3,42,-5,5,14,-1,nt,nt
COC(=O)c1cccc(OCC(C)CN2CCC(C(O)(c3ccccc3)c3ccccc3)CC2)c1 (centres undefined),nt,nt,nt,nt,3,-4,nt,nt
COc1ccccc1C(=O)Nc1cc2c(cc1C(=O)O)OCCCO2,22,2,13*,0,-5,-4,3,0
O=C(O)c1nn(CCSc2ccccc2F)c(=O)c2ccccc12,2,25,27*,3,-15,0,9,0
O=c1c2c3nc4ccccc4nc3n(/N=C/c3ccco3)c2ncn1CCC1=CCCCC1,-24,0,4,0,-25,-4,nt,nt
Cc1cccc(C)c1OCCn1nc(C(=O)O)c2ccccc2c1=O,1,57*,16*,-4,-14,0,24*,0
Cc1c(C(=O)NN)sc(-c2ccccc2)c1C#N,-3,5,16*,-2,9,1,1,0
CN(C)CCCn1c(=O)n(CCc2ccccc2)c(=O)c2c3c(sc21)CCCCC3,12,9,1,-1,-16,2,nt,nt
O=C(Nc1ccc(Br)cc1F)c1ccncc1,-81,0,22*,1,-33,1,15*,0
Cn1/c(=N/N=C/c2ccc(N3CCOCC3)cc2)sc2ccccc21,-31,-11,-1,3,-21,-2,nt,nt
Cc1noc(C)c1Cn1nc(C(=O)O)c2ccccc2c1=O,-5,64*,19*,0,2,1,27*,1
CCC(=O)OCCNc1cc(Sc2nccn2C)c2nonc2c1[N+](=O)[O-],-2,-20,41*,7,13,-11,21*,0
O=C(N[C@@H]1C/C=C\C[C@H](CC(=O)N(CCO)Cc2ccccc2)C(=O)N[C@@H](Cc2ccccc2)COC1=O)OCC1c2ccccc2-c2ccccc21,40,5,4,-4,15,0,nt,nt
O=[N+]([O-])c1ccc(N/N=C/c2cccc(O)c2)cc1,-13,-13,-13,-1,-54,5,nt,nt
NNC(=O)c1cc2c(N3CCC(Cc4ccccc4)CC3)ncnc2s1,34,-26,29*,1,12,-3,21*,1
COc1ccc(CCNC(=O)c2csc3c2CCCC3)cc1OC,0,-4,13*,-1,-6,-6,3,0
N#C/C(=C/c1cn(-c2ccccc2)nc1-c1cccc(S(=O)(=O)N2CCCC2)c1)C(=O)NCc1ccco1,-2,5,14*,-2,28,-3,23*,1
SMILES,Gli-Sufu antag,Cardio protect,GalR3 antag,FXN GAA850 act,NR2F2 inh,SMARCA2 activ,GalR3 conf,CNG parental
Cc1[nH]n2c(=O)cc(C(C)C)nc2c1-c1ccccc1,-10,17,1,-2,-8,-4,nt,nt
Cc1cc(C)n(C(=O)COc2ccc(Cl)cc2Cl)n1,-1,-5,14*,-2,-2,1,16*,0
COc1ccc(NC(=O)N2CCC(N(C)CCC(C)C)CC2)cc1OC,nt,nt,nt,nt,7,6,nt,nt
O=C(CCc1nc2ccccc2c(=O)[nH]1)Nc1cc(Cl)ccc1N1CCCC1,-21,38,-2,0,-8,-3,nt,nt
CC(=O)N(c1ccc(Cl)cc1)c1cn(C(C)=O)c2ccccc12,-41,4,-5,3,13,-1,nt,nt
CCCCN1CCN(C(=O)C2CCCN(C(=O)c3ccc4c(c3)NC(=O)CS4)C2)CC1 (centres undefined),nt,nt,nt,nt,-21,2,nt,nt
Cn1c(CCC(=O)O)nc2cc(S(=O)(=O)N3CCCC3)ccc21,6,-3,-3,1,-10,-5,nt,nt
O=c1[nH]c(CN2CCc3ccccc3C2)nc2ccccc12,4,33,-1,3,-5,-1,nt,nt
CC(C)CC(=O)C1=C(O)C(=O)N(Cc2ccccc2)C1c1ccccc1 (centres undefined),1,-6,5,0,-20,-3,nt,nt
CC(=O)N1CCN(c2ccc(NC(=S)NC(=O)COc3ccc(C(C)(C)C)cc3)cc2)CC1,35,-25,30*,-4,11,3,95*,-1
O=C(O)CN1C(=O)COc2ccc(S(=O)(=O)N3CCCCCC3)cc21,5,-1,4,-1,4,-2,nt,nt
COc1ccc(CNC(=O)COC(=O)c2cc(S(=O)(=O)N3CCOCC3)ccc2O)cc1OC,-1,-1,-2,-1,4,0,nt,nt
Cc1ccccc1Nc1cc2ccccc2c(=O)[nH]1,3,-36,nt,-2,nt,nt,nt,nt
Cc1ccc(NC(=O)Cn2cnc([N+](=O)[O-])c2)cc1C,-14,3,-9,2,-7,3,nt,nt
COc1cccc(Cn2c(NCc3ccccn3)nc3c2c(=O)n(C)c(=O)n3C)c1,nt,nt,14*,nt,-1,0,10,0
CC[N+]1(C)CCC(O)(/C=C/c2ccccc2)C(C(=O)/C=C/c2ccccc2)C1 (centres undefined),-9,-20,3,-11,6,3,nt,nt
O=S1(=O)c2ccc(Br)cc2OC[C@@H](Cc2ccccc2)N1Cc1cn(Cc2ccc(C(F)(F)F)cc2)nn1,nt,nt,nt,nt,-6,1,nt,nt
CC(=O)Nc1cccc(C(=O)/C=C/c2ccc(Br)cc2)c1,-22,-27,15*,-4,5,2,30*,0
